# 14-3-3 Bad PPI – disrupts binding of bovine 14-3-3 zeta to phospho-Bad peptide | P63103 | TR-FRET 14-3-3zeta/Dy647-pBad peptide displacement, 1 h | inhibition, % at 21.7 µM | 0.71% of 220,000 active | AID 781;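 active = inhibition above about 70%, limit read from the data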;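 also: 0% = full 14-3-3 plus peptide FRET controls and 100% = background without 14-3-3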
# Target sequence (P63103 whole entry, looked up): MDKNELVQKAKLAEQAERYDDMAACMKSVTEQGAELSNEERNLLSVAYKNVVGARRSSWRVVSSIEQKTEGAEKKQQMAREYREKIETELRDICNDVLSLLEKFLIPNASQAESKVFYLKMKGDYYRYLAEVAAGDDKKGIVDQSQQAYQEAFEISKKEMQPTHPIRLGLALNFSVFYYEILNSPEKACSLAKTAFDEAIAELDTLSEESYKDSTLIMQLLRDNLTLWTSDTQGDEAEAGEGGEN
# MCL1 BIM primary – inhibitors of human MCL1 binding to BIM-BH3 peptide; 0.68% of 320,000 active; AID 2057; GST-MCL1 / FITC-Bim-BH3 fluorescence polarization; inhibition, % at 10.9 µM; Q07820;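 active = inhibition above the mean inhibition of all tested compounds plus 3 SD, set per campaign, cut at about 40% in these data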;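 also: 0% = DMSO wells and 100% = unlabeled Bim-BH3 peptide control; higher means more loss of mP so more displacement of Bim peptide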
# Target sequence (Q07820 whole entry, looked up): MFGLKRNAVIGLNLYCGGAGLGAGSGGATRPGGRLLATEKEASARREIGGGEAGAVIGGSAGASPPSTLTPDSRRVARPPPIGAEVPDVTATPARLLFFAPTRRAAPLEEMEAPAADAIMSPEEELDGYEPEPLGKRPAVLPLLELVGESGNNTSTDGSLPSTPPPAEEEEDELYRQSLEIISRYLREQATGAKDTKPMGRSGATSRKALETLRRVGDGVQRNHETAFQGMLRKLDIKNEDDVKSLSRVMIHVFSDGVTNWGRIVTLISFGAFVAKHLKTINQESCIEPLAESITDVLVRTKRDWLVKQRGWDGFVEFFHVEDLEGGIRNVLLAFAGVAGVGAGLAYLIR
# Bim-Mcl-1 – inhibitors of Bim-Mcl-1 interaction, human; AID 1009; 0.1% of 190,000 active; inhibition, % at 10 µM; Bead-based flow cytometry, Bim peptide-Mcl-1 binding; in the data active = inhibition above about 40%;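 also: 0% = no compound tracer wells and 100% = peptide blocker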
# Mcl1 Bid PPI – Mcl-1/Bid interaction inhibition; TR-FRET Mcl-1/Bid-Dy647 peptide binding, 1536-well; inhibition, % at 21.7 µM; 0.97% of 220,000 active; Q07820; AID 1021;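 active = compounds that cut the binding signal by more than half at the single screening dose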;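 also: His-tagged Mcl-1 with europium anti-His antibody binding Bid BH3 peptide; 0% = Mcl-1 plus peptide wells and 100% = peptide-only wells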
# eIF4E 4G PPI – eIF4E/eIF4G interaction inhibition in translation initiation. inhibition, % at 21.7 µM. 0.37% of 220,000 active. TR-FRET eIF4E-eIF4GI(517-606) binding, 2 h;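 active = inhibition above about 30%, limit read from the data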;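 also: 0% = full FRET control wells and 100% = background wells lacking eIF4GI fragment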
# Mcl1 Noxa PPI – Mcl-1/Noxa interaction inhibition | inhibition, % at 21.7 µM | Q07820 | AID 1022 | TR-FRET Mcl-1/Noxa peptide binding, 2 h | 1.5% of 220,000 active;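 active = compounds that cut the protein-peptide binding signal by more than 50% relative to plate controls in a single-dose test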;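 also: His-tagged Mcl-1 with rhodamine Noxa BH3 peptide and terbium anti-His antibody; 0% = Mcl-1 plus Noxa peptide wells and 100% = peptide-only wells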
# Active calls of the source: *; · = no result given; [ ] = dose if it differs, or a comment. This is a sample that favours compounds with a hit; in the whole collection about 2.6% have one here.
SMILES,14-3-3 Bad PPI,MCL1 BIM primary,Bim-Mcl-1,Mcl1 Bid PPI,eIF4E 4G PPI,Mcl1 Noxa PPI
O=C(CN1CCCCC1)Nc1ccc(F)c(Cl)c1,-17,-3,-2,-30,1,12
CCc1ccc(N(CC(=O)NC(C)C)C(=O)CCC(=O)Nc2nccs2)cc1,·,2,·,·,·,·
CCN(CC)C(=O)c1c[nH]c2ccc(S(=O)(=O)Nc3cc(C)cc(C)c3)cc2c1=O,51,7,-2,55*,11,23
O=S(=O)(c1ccccc1)N(CC1CO1)c1cccc2ccccc12 (configuration not stated),1,-2,-5,0,-1,8
CN(C)c1ccc(NC(=O)COC(=O)Cn2nnc3ccccc32)cc1,-5,4,-5,-25,8,71*
Cc1ccc(OCC(O)CN2CCN(Cc3ccc4c(c3)OCO4)CC2)c(C)c1 (configuration not stated),77*,4,-2,13,8,0
COc1cccc(/C=N/NC(=O)c2cc3c(OC)cccc3[nH]2)c1OC,-9,-1,-1,-2,-7,23
Cc1ccc(C(=O)NCC(=O)OC(C)C(=O)Nc2ccc(N(C)C)cc2)cc1C (configuration not stated),-4,-2,1,-60,11,71*
Cc1n[nH]c(=S)n(NC(=O)CC(=O)Nn2c(=S)[nH]nc(C)c2=O)c1=O,-20,7,1,-52,-8,-45
COc1ccc(-c2ccc(/C=C3/C(=N)N4C(C)=CSC4=NC3=O)o2)c([N+](=O)[O-])c1,62,8,-1,17,8,59*
CN(C)c1ccc(NS(=O)(=O)c2cc(Cl)ccc2Cl)cc1,1,20,-4,-51,8,69*
CC(=O)Nc1ccc(-n2cc(-c3ccccc3)[nH]c2=S)cc1,-2,6,-7,-31,0,53*
C(=C\c1ccco1)/c1ccc2ccccc2n1,5,18,·,-87,16,74*
CCC(C(=O)NNC(=O)c1cnccn1)c1ccccc1 (configuration not stated),7,-3,-2,-15,17,-12
O=C(Nc1ccc2[nH]ccc2c1)c1cccs1,-4,-1,·,-113,32*,17
O=C(Nc1ccc2nc(-c3ccccc3)[nH]c2c1)c1cccs1,-10,-5,7,-25,-4,18
O=C(O)C/C(=C\c1cccc(NC(=O)c2ccccc2Cl)c1)c1nc2ccccc2s1,-3,-7,·,-20,7,65*
O=C(N/N=C/C(Cl)=C/c1ccc([N+](=O)[O-])cc1)C(=O)Nc1ccccc1C(=O)O,12,7,·,-1,5,56*
COc1ccc(-c2c(C)nn3c(N)c(C#N)cnc23)cc1OC,-5,1,-4,-37,38*,-5
Cc1cccc(N=Nc2cnc(N)s2)c1,-3,7,·,-7,1,14
Cc1ccc(CNC(=O)COc2ccc(C)nc2[N+](=O)[O-])cc1,9,4,-14,23,-2,7
O=C(Nc1ccc(N2CCCCC2)c(Cl)c1)c1ncn[nH]1,0,13,0,-32,-4,4
COc1cccc(N/C=C/c2onc(C)c2[N+](=O)[O-])c1,34,-71,0,19,-2,55*
COc1cccc(C(c2nnnn2Cc2ccc(F)cc2)N2CCC(C(N)=O)CC2)c1OC (configuration not stated),77*,0,24,49,-10,18
CC(=O)c1cc(C#N)c(SCc2ccccc2)nc1C,1,3,-8,-10,1,-6
SMILES,14-3-3 Bad PPI,MCL1 BIM primary,Bim-Mcl-1,Mcl1 Bid PPI,eIF4E 4G PPI,Mcl1 Noxa PPI
CC1CCCN(CCOCCOc2ccc(Br)cc2Cl)C1 (configuration not stated),5,13,-4,18,-1,26
O=[N+]([O-])c1ccc2[nH]c(O)c(N=Nc3ccc(F)cc3)c2c1,·,-3,·,·,·,·
CC1CCN(Cc2c(C(=O)N3CCc4ccccc4C3)nc3ccc(Cl)cn23)CC1,·,13,·,·,·,·
O=C(Nc1nccs1)c1cc(-c2ccco2)nc2ccccc12,-1,23,-8,-88,36*[fluorescence artefact?],81*
CC(=O)Nc1sc(N/N=C/c2ccc(C)cc2)nc1-c1ccc(C)cc1,-6,12,·,-38,-3,24
Cc1ccccc1NC(=O)NC(N)=O,-8,-2,1,-19,-4,19
COc1cccc(/C=N/Nc2ncnc3c2[nH]c2ccc(C)cc23)c1OC,88*,5,·,35,-10,100*
CCN(CC)c1ccc(Nc2nc(N3CCOCC3)c3ccccc3n2)cc1,56,23,3,22,15,54*
CNC(=O)c1sc(-c2ccccn2)nc1C,-3,7,59*,-2,4,8
O=[N+]([O-])c1ccc(-c2nc(NCc3ccccc3)c3ccccc3n2)cc1,14,2,-6,39,12,56*
COCCN=c1scc(-c2ccccc2)n1/N=C/c1c[nH]c2ccccc12,-8,-3,-7,-36,-1,18
Cc1ccc(-c2sc(-c3cccnc3)nc2CC(=O)O)cc1,75*,-1,1,3,0,17
COc1ccc(NC(=O)c2ccc(Cl)nc2)cc1S(=O)(=O)N1CCOCC1,·,10,·,·,·,·
CCn1c(SCC(=O)N2CCOCC2)nc2oc3c(Cl)cc(Cl)cc3c(=O)c2c1=O,-15,21,0,-66,0,54*
NS(=O)(=O)c1ccc2c(c1)C1C=CCC1C(C1CC=CCC1)N2 (configuration not stated),-13,44*,1,-29,12,22
CCOc1ccccc1N1CCN(Cc2cccc(OC)c2O)CC1,74*,8,-9,11,-2,34
COCCCn1c(=S)[nH]c2sc3c(c2c1=O)CCCS3,-6,10,-4,-89,1,65*
Cc1cccc(CN2CCN(C(=O)CN(C)C(C)C(=O)Nc3ccc(C(N)=O)cc3)CC2)c1 (configuration not stated),·,7,·,·,·,·
COc1cccc(C(C2C(=O)CC(C)(C)CC2=O)C2C(=O)CC(C)(C)CC2=O)c1,·,5,·,·,·,·
CCCCN(C(=O)c1ccc(NC2CC2)c([N+](=O)[O-])c1)c1c(N)n(CC(C)C)c(=O)[nH]c1=O,·,0,·,·,·,·
Nc1ccc(-c2nc3ccc(N)cc3[nH]2)cc1,6,5,10,-42,15,31
